# EP2 modulator – EP2 receptor (human) modulation; P43116; EP2-expressing cells, cAMP HTRF FRET, PGE2 co-stimulation; induction, % at 25 µM; actives 0.83% (n = 260,000);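 active means compounds whose cAMP rise, as percent of the full-agonist control response, exceeds 60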;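 further: rat C6 glioma line stably carrying human EP2 under a CMV promoter; the protocol text gives 20 µM as final concentration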
# Target sequence (P43116 whole entry, looked up): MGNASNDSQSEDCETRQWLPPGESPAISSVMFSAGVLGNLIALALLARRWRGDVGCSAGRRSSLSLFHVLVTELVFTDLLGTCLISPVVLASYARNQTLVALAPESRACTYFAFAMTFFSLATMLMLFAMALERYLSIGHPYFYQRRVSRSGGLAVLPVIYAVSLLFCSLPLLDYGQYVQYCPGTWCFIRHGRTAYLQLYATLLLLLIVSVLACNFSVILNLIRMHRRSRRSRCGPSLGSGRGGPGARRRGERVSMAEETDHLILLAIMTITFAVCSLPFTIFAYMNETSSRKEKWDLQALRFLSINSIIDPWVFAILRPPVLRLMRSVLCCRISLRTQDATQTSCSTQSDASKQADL
# S1P3 antagonist – antagonists of human S1P3 receptor. Q99500. CHO S1P3 NFAT-BLA reporter, FRET fluorescence, antagonist mode. inhibition, % at 4.98 µM. actives 0.27% (n = 170,000). AID 485;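 active means inhibition above the plate cutoff, the mean inhibition of test wells on that plate plus 3 SD, cut at about 28% in these data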;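 further: cells challenged with S1P at its EC80 of 0.8 µM; blue over green emission ratio from cleaved BLA substrate after 4 h stimulation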
# EP2 antag – inhibitors of human EP2 prostaglandin E2 receptor; P43116; C6 glioma cells expressing human EP2, cAMP TR-FRET; cells stimulated with saturating PGE2; inhibition, % at 25 µM; actives 0.52% (n = 260,000);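 active means percent inhibition above 40 after rounding to a whole number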;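 further: rat C6 glioma host cells with rolipram phosphodiesterase inhibitor present; the protocol text gives 20 µM as final concentration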
# KCC2 mod – modulates chloride dependent transport by human KCC2 | AID 1456 | KCC2 cells, thallium flux FluoZin-2 fluorescence | actives 2.2% (n = 190,000) | B-score of Tl+ flux slope (higher = more flux/activation; lower = inhibition) at 10 µM;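 active means thallium flux slope and its plate-corrected score both differing from the plate sample mean at a set confidence after two filtering rounds, in either direction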;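 further: slope of fluorescence scaled to starting intensity during 10 to 20 s after thallium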
# Numbers stand for hits; - = inactive; . = no result shown; ! = repeats disagree. In the library only some 3.1% were active in any assay of this set; here they are far more common.
SMILES,EP2 modulator,S1P3 antagonist,EP2 antag,KCC2 mod
COc1ccc(OC)c(NC(=O)CSc2nc(C3CCCCC3)nc3ccccc23)c1,60.9,.,-,.
O=C(N/N=C/c1cn(Cc2ccccc2)c2ccccc12)c1ccncc1,-,-,-,-
COC(=O)c1c(NC(=O)Cc2ccccc2)sc(C)c1C,-,.,-,-
CCN(CC)C(=O)c1sc2nc(N3CCOCC3)c3c(c2c1N)CCCC3,-,.,-,.
CCn1c2ccccc2c2nc3cc(S(=O)(=O)N4CCOCC4)ccc3nc21,-,-,.,-
O=S(=O)(Nc1ccc(-c2csc(-c3ccccc3)n2)cc1)c1ccc(F)cc1,-,.,-,.
CCN1CCN(C(c2cc3cc(C)ccc3[nH]c2=O)c2nnnn2Cc2ccc(F)cc2)CC1 (configuration not stated),-,.,-,.
COc1ccc(OC)c(C(=O)CSc2nnc(-c3ccc(C)cc3)o2)c1,-,.,-,.
COc1ccccc1NC(=O)N(Cc1cc2cc(OC)c(OC)cc2[nH]c1=O)CC1CCCO1 (configuration not stated),-,-,-,-3.31
CCCc1cc(Nc2ccc(C#N)c(Cl)c2)n2ncnc2n1,-,.,-,.
CCOc1ccc(CN2CCc3c(nc(N4CC(C)OC(C)C4)[nH]c3=O)C2)cc1OC (configuration not stated),-,.,.,.
CC(C)(C)N1C(=O)c2ccccc2NC(=O)N1Cc1ccccc1,-,.,-,-
COc1c(-c2coc3cc4c(cc3c2=O)CC(O)C(C)(C)O4)ccc2c1C=CC(C)(C)O2 (configuration not stated),-,.,91.8,.
Cc1cccc(-n2c(O)c(C=Nc3ccc(SC#N)cc3)c(=O)[nH]c2=O)c1,-,.,-,.
OC(CN1CCC(O)(c2ccc3c(c2)OCO3)CC1)c1ccc2c(c1)OCCO2 (configuration not stated),-,.,-,.
Cc1ccc(/C=C2\SC(=S)N(CCC(=O)NNS(=O)(=O)c3ccccc3)C2=O)cc1,64.5,-,-,-
COc1ccccc1C1(NC(=O)c2n[nH]c3c2CCC3)CCCC1,-,.,.,.
Cc1cccc2c1NC(=O)C2(c1ccc(O)cc1)c1ccc(O)cc1,-,.,-,13
CC(=O)c1cn(CCC(=O)NC2CCCOC2)c2ccccc12 (configuration not stated),-,.,-,.
CCCC(c1nnnn1C(C)(C)C)N(Cc1ccccc1)Cc1cc2ccc(C)cc2[nH]c1=O (configuration not stated),-,.,-,.
Cc1ccc(OCc2nn3c(-c4ccco4)nnc3s2)cc1,63,-,-,-
COC(=O)c1sc(N2C(=O)C(=O)/C(=C(\O)c3ccc(OC)c(C)c3)C2c2cccnc2)nc1C (configuration not stated),-,.,53.3,.
O=C(NC(=S)N1CCCc2ccccc21)c1ccc(Cl)cc1,-,-,-,56.5
O=C(NC(=S)Nc1cc([N+](=O)[O-])ccc1Cl)c1ccccc1,-,.,-,11.4
CCOC(=O)c1c(NC(=O)C2C3C=CC(C3)C2C(=O)O)sc2c1CCC(CC)C2 (configuration not stated),-,-,-,-5.75
SMILES,EP2 modulator,S1P3 antagonist,EP2 antag,KCC2 mod
O=C(Nc1ccccc1F)Nc1cc(S(=O)(=O)N2CCOCC2)ccc1N1CCCC1,-,-,-,-
CCOC(=O)c1csc(N)c1-c1ccc([N+](=O)[O-])cc1,63.4,-,-,-
O=C(NC(=S)Nc1ccc2cn[nH]c2c1)c1ccccc1,-,-,-,-
CC(C)(C)N(Cc1ccccc1)C(=O)c1ccc(Cl)cc1[N+](=O)[O-],62.7,-,-,-
CCOCCn1c(SCCCc2ccccc2)nc2c1c(=O)[nH]c(=O)n2C,62.2,.,-,-
CCCn1c(SCC(=O)Nc2ccccc2CC)nnc1-c1ccncc1,-,.,-,.
O=C(NC(=S)N1CCCc2ccccc21)c1ccc(Br)cc1,-,-,-,71.8
C/C(N)=C(/C#N)C(=O)COC(=O)c1ccncc1,-,-,-,-
CCn1c(-c2cc(-c3ccc(OC(C)C)cc3)nc3ccccc23)n[nH]c1=S,-,.,-,-
Cc1cccc(OCCn2c(=S)[nH]c3ccccc32)c1,-,.,-,8.91
COC(=O)c1sc2ncccc2c1OCc1c(Cl)cccc1Cl,61.9,.,-,-
CC(=O)C1=C(O)C(=O)N(CC#N)C1c1cccc(F)c1 (configuration not stated),-,.,-,.
Cc1cc2ccccc2nc1SCC(=O)NC(C)(C)C,86.8,.,-,.
CC(=O)N1CCN(c2ccc(NC(=O)COc3ccc(C)c(C)c3)cc2)CC1,-,.,-,.
Cc1ccc([N+](=O)[O-])cc1NC(=S)NC(=O)c1ccco1,-,-,-,14.6
CCC(C)(C)n1nnnc1C(C(C)C)N(Cc1ccco1)Cc1cc2cc(C)ccc2[nH]c1=O (configuration not stated),-,.,-,.
O=C(COc1ccccc1)Nc1ccc(S(=O)(=O)N2CCOCC2)cc1,-,-,52.2,.
CCc1ccc2[nH]c(=O)c(C(c3nnnn3Cc3ccco3)N3CCC(C)CC3)cc2c1 (configuration not stated),60.9,.,-,.
O=C1C2=C(Nc3cc([N+](=O)[O-])ccc3N2)O[C@H]1c1ccc([C@H]2OC3=C(Nc4ccc([N+](=O)[O-])cc4N3)C2=O)cc1,-,.,58,.
CC(=O)CSc1ncnc2c1oc1ccccc12,62,-,-,.
O=C(O)CSc1ncnc2c1sc1nc(-c3ccccc3)c3c(c12)CCC3,70.4,-,-,-
Cc1cccc(N2C(=O)C(Oc3ccc(Cl)cc3Cl)C2C=O)c1C (configuration not stated),-,-,-,-3.01
COc1cc(CCc2ccc3c(c2)OCO3)oc(=O)c1,63,.,-,-
COc1ccc(NC(=S)N/N=C/c2cccn2Cc2ccc(F)cc2Cl)cc1,-,-,-,3.8
O=c1[nH]c2ccc(S(=O)(=O)Nc3ccc(-c4nnc5n4CCCCC5)cc3)cc2o1,-,65.8,-,-
SMILES,EP2 modulator,S1P3 antagonist,EP2 antag,KCC2 mod
c1ccc(Sc2ncnc3ccccc23)cc1,-,-,-,-
O=C(O)c1cccc(N/N=C/C2=C(Cl)c3cc(Cl)ccc3SC2)c1,62.7,-,-,-
CCOc1ccc2[nH]c(=O)c(CN(CCCO)Cc3nnnn3Cc3ccco3)cc2c1,-,.,-,.
Cc1ccc(C2=Nc3ccccc3N=C(c3ccco3)C2)c(O)c1,-,.,-,-
C/C=C/C(=O)N1c2ccccc2C(C)=CC1(C)C,61!,-,-,-
COc1ccc2cc(CN(C(=S)Nc3ccc(C)cc3)C3CCCC3)c(=O)[nH]c2c1,-,.,-,.
Cc1ccc(C)c2[nH]c(=O)c(CN(C(=S)NCc3ccccc3)C3CCCCC3)cc12,63.9,.,-,.
Cc1ccc(C)c2nc(SCC(=O)Nc3nccs3)c(C#N)cc12,69.8,.,-,.
O=C(c1cccc(Cl)c1)N1CCCC(c2nc(-c3cccs3)no2)C1 (configuration not stated),-,.,-,.
Cc1cc(/C=N/n2cnnc2)c(C)n1-c1ccc(OCc2ccc(F)cc2)cc1,-,77,-,-
O=C(C1=C(Nc2ccccc2)c2ccccc2S(=O)(=O)N1)c1ccccc1,-,-,-,-
COc1cc2c(cc1O)[C@@H](c1cc(O)c(O)c(OC)c1)[C@](O)(C(=O)O)[C@@H](CO)[C@@H]2O,-,.,53.7,.
C/C(=N\NC(N)=S)c1ccccc1,-,-,-,-

# Assay outcomes as filed in PubChem.
